TCR activator: activators of T cell receptors | primary human leukocytes, anti-CD3, IL-2 HTRF, 48 h | Potency, µM (doses to about 9.22 µM), for the others: top-dose activation of IL-2 secretion, actives largely listed as activators | 330,000 tested, under 10 active | AID 504894; also: % of control where 0% means no effect
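TCR engagement came from a-CD3 beads alone, with compounds added to primary human leukocytes for 48 hr. Secreted IL-2 bridged europium cryptate- and d2-labelled anti-IL-2 antibodies, giving FRET emission at 665nm after 320nm excitation.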
Nrf2 inh: blocks Nrf2 signaling; 2.1% of 360,000 active; Potency, µM (top dose mostly 46 µM), for inactives: top-dose activity change, negative = inhibition, usual class: inhibitors; A549 ARE-Fluc reporter, luciferase luminescence, 18-24 h; AID 504444; also: potency is read from the fitted curve at half-maximal effect; % is scaled to controls: 0 for no effect and ±100 for the full control effect; nearly all actives have a fitted effect of over 60% in size
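Quantitative HTS in A549 cells stably bearing an antioxidant response element-firefly luciferase construct. Inhibition of Nrf2-driven transcription was scored by luminescence after 18-24 h of compound exposure at 37 °C.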
CCT chaperon mod: changes cytosolic chaperonin activity | 0.3% of 360,000 active | purified chaperonin ATPase assay, HTRF ADP detection, 30 min | AID 651819 | activity change, % (concentration not given with the values), hits read low; in the data active = activity change below about -30%; also: % is scaled to controls: 0 for no effect and ±100 for the full control effect
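Nucleotide hydrolysis assay: TRiC at 20–40 nM final (set by batch activity) with 10 uM ATP, 30 min at 37 °C, in presence of 76 uM compound. Detection by competitive ADP HTRF, 30 min ambient.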
AT treatment: potential ataxia-telangiectasia treatment. F2112 A-T fibroblasts, KAP-1 phosphorylation AlphaLISA; neocarzinostatin DNA damage 30 min before lysis. Potency, µM (top dose mostly 57.5 µM), for the others: top-dose activation, actives largely listed as activators. 0.19% of 320,000 active; also: potency is read from the fitted curve at half-maximal effect; % of control where 0% means no effect; nearly all actives have a fitted effect of over 45% in size
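ATM-like activity read as KAP-1 phosphorylation via AlphaLISA donor/acceptor antibody pairs after lysis and 6 hr at 25C. Cells were ATM-null patient fibroblasts (F2112, hTERT), dosed 60 min, then exposed to the DSB inducer NCS for 30 min.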
Nrf2 ARE act: Nrf2 pathway activation; Potency, µM (doses to about 46.1 µM), for inactives: top-dose activation, hits mostly activators; 0.31% of 410,000 active; AID 624171; AREc32 ARE-luciferase reporter (MCF7-derived line), luminescence, 24 h; also: potency is read from the fitted curve at half-maximal effect; % of control where 0% means no effect; nearly all actives have a fitted effect of over 65% in size
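AREc32 cells carrying an ARE-driven firefly luciferase, 1000 cells/well in OPTI-MEM with 5% FBS, dosed after overnight attachment and incubated 24 hr at 37 deg C. Steady-Glo luminescence read after 30 min at RT.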
A549 viability: counter-screen for Nrf2 inhibitors: cytotoxicity in A549 cells; A549 ARE-Fluc cells, CellTiter-Fluor viability, 18-24 h; Potency, µM (titrated, usually from 46 µM), inactives show at the highest dose activity change, negative = cytotoxicity, usual class: inhibitors; 0.16% of 390,000 active; AID 504648; also: potency is read from the fitted curve at half-maximal effect; % is scaled to controls: 0 for no effect and ±100 for the full control effect
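A549 ARE_Fluc cells in 5% FBS OPTI-MEM were exposed to compounds in concentration-response for 18-24 h at 37 deg C. Viability was read by CellTiter-Fluor fluorescence (Ex 405/Em 525) after 30 min, before the luciferase read.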
* = called active by the depositor; ? = inconclusive; . = not tested or not shown; [ ] = another dose, or the depositor's remark. Shown are actives, neighbours in structure and some others; about 2.6% of the full set was active somewhere. Unless noted, calls follow the shape of the dose curve; as a rule, active = well fitted curve in the direction sought with a large enough effect; inconclusive = small, poorly fitted or top-dose-only effect, or another doubt; inactive = no such curve, though single readings can be large; an effect the other way counts as inactive or inconclusive.

SMILES	TCR activator	Nrf2 inh	CCT chaperon mod	AT treatment	Nrf2 ARE act	A549 viability
O=C(Nc1cc(S(=O)(=O)N2CCCCCC2)ccc1OCC(F)(F)F)c1cnccn1	-21%	0%	-2	8%	0%	-3%
Cc1ccc(C(=O)N/N=C/c2ccc(-c3ccc(Br)cc3[N+](=O)[O-])o2)o1	.	?	5	-1%	7.9µM*	-11%
Cc1ccc(C(=O)N/C(=C\c2ccc(Br)cc2)c2nc(=S)[nH][nH]2)cc1	-26%	?	-1	-5%	3%	26µM*
O=C(Cn1cc(CNCc2ccccc2)nn1)Nc1cc(C(F)(F)F)ccc1Cl	.	10%	.	.	.	-2%
CCNc1ccc(-c2nc(-c3ccccn3)no2)cc1[N+](=O)[O-]	.	32%	.	.	7%	-1%
CCN(CC)CCn1c2c(c(SCC(=O)Nc3ccccc3Cl)nc1=O)CCC2	3%	10%	-34*	-13%	0%	2%
COc1ccc(N2CCN(C(=O)CN3C(=O)CSc4c3c(C)nn4-c3ccccc3)CC2)cc1	.	-20%	.	.	0%	2%
O=C(N/N=C/c1ccc2c(c1)OCO2)c1ccc2c(c1)OCO2	-9%	20%	0	7%	0%	2%
COc1ccccc1C1CCN(Cc2ccc(Cl)c(Cl)c2)CC1	6%	-1%	1	25µM*	0%	2%
CCc1ccc(NC(=O)C(C)OC(=O)c2ccc(NS(=O)(=O)c3ccc(C)c([N+](=O)[O-])c3)cc2)cc1 (stereo not given)	17%[46.1 µM]	21µM*	-2	1%	3%	?
Cc1ccccc1NS(=O)(=O)c1cc(C(=O)NCc2ccco2)ccc1C	-2%	9%	0	0%	2%	0%
Cc1cccc(NC(=O)CSc2nnc3scc(-c4ccccc4)n23)c1	.	-25%	.	.	7%	1%
CCOC(=O)c1ccc(NC(=O)c2ccc(CN3CCc4ccccc4C3)cc2)cc1	2%	23µM*	-3	-8%	0%	?
Cc1nc2nncn2c(NCc2ccc(F)cc2)c1C	.	8.2µM*	.	.	3%	0%
Clc1nc(-c2ccccc2)cc(-c2ccccc2)n1	-4%[46.1 µM]	11%	0	7%	8.9µM*	2%
CC(=O)N1CCN(C(c2ccccc2)c2ccccc2)CC1	.	.	2	3%	0%	.
CCn1nc(NC(=O)c2ccccc2)c2cc3cccc(C)c3nc21	-1%	-14%	0	22µM*	0%	2%
C(=N\N1CCN(C2c3ccccc3-c3ccccc32)CC1)/c1ccccn1	4%	-23%	-3	-6%	-1%	19%
CCOc1ccc(N(CC)S(=O)(=O)N2CCCC(C(=O)Nc3ccc(OC)c(OC)c3)C2)cc1 (stereo not given)	.	21µM*	.	.	1%	12%
NCCc1nnc(SCc2c(Cl)cccc2Cl)o1	4%	-6%	0	-1%	0%	-4%
Cc1c(C)c2cccnc2c2ncccc12	6%	?	4	7%	4%	5.8µM*
CCn1c(SCC(=O)N2c3ccccc3Sc3ccccc32)nnc1-c1ccco1	.	23µM*	-1	-3%	3%	-10%
C=CCNC(=O)/C(C#N)=C/c1c(N(Cc2ccccc2)Cc2ccccc2)nc2ccccn2c1=O	1%[46.1 µM]	26µM*	-7	-3%	1%	?
COc1cc(OC)cc(C(=O)NC(=S)Nc2ccc3c4c(cccc24)CC3)c1	6%	.	0	-13%	-1%	2%
CCc1cc(=O)oc2c(C)c(OCC(=O)N3CCCc4ccccc43)ccc12	2%	12µM*	-1	1%	2%	1%
SMILES	TCR activator	Nrf2 inh	CCT chaperon mod	AT treatment	Nrf2 ARE act	A549 viability
COc1ccccc1N1CCN(C(=O)C2CCN(S(=O)(=O)c3ccc4c(c3)CC(C)N4C(C)=O)CC2)CC1 (stereo not given)	-2%	-18%	0	-1%	0%	11%
NC(=O)CC(NC(=O)c1ccccc1)c1ccc(N2CCC(Cc3ccccc3)CC2)c([N+](=O)[O-])c1 (stereo not given)	-4%	10µM*	-1	16%	0%	?
N#Cc1ccc(OCC(O)CN2CCN(c3ncc(C(F)(F)F)cc3Cl)CC2)cc1 (stereo not given)	1%	18µM*	-2	16%	3%	-14%
COc1ccc2[nH]c(C(=O)Nc3ccc(F)cc3Br)cc2c1	-8%	-9%	-50*	11%	5%	-4%
CCCCc1ccc(NC(=O)Nc2cc(C)nn2C)cc1	6%	-19%	-111*	-3%	0%	3%
CCOc1ccccc1C(=O)OCC(=O)Nc1cccc(S(=O)(=O)N2CCCC2)c1	-8%	9%	-2	16%	0%	-5%
COc1cc2[nH]c(=O)n(Cc3ccc(C(=O)N4CCN(c5cc(Cl)ccc5C)CC4)cc3)c(=O)c2cc1OC	.	-16%[9.27 µM]	.	.	0%	8%
O=C1C=CC(=O)c2c(O)c(CO)c(CO)c(O)c21	4%	23µM*	-3	.	8%	16µM*
Cn1nnnc1Sc1ncnc2scc(-c3ccccc3)c12	-5%	?	-1	2%	?	-5%
COCCn1c(-c2ccc(SC)cc2)nc2c1c(=O)[nH]c(=O)n2CC(C)C	1%	-20%	0	8%	5%	-3%
O=C(Nc1ccc(Cl)c(Cl)c1)N1N=CCC1c1ccccc1 (stereo not given)	2%	16µM*	-3	6%	4%	?
O=C(O)/C(=C\c1cccs1)c1ccc(F)cc1	-1%	10%	-1	3%	0%	3%
CCc1nc2ccc(C(=O)NCCc3ccc(OC)c(OC)c3)cc2nc1CC	11%	-13%	1	8%	0%	1%
CC1(c2ccc(OCC#N)cc2)C=C(c2ccc(OCC#N)cc2)n2nc(C(F)(F)F)nc2N1 (stereo not given)	1%[46.1 µM]	23µM*	-2	-1%	11%	?
Cc1ccc(NCc2cccn2-c2nnc(N3CCC(C(=O)NCc4ccc(F)cc4)CC3)s2)cc1	.	?	.	.	2%	?
O=C(COc1ccc2c3c(c(=O)oc2c1)CCC3)N1CCN(c2ccc(F)cc2)CC1	-2%	23µM*	2	-4%	3%	-3%
S=c1[nH]nc(-c2ccco2)n1/N=C/c1cccc(Cl)c1Cl	6%[46.1 µM]	3%	-1	5%	8.9µM*	-3%
O=C(Nc1ccc(Br)c(Cl)c1)C1CC1	0%	15µM*	-1	-1%	2%	-10%
